This is part of a sample that, as a whole, favours compounds with a hit. Of some 83,000 tested, about 20% had one in any assay.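 Assay: single dose, 48 h. Readout: percent growth (0 = no net growth; negative = cell death). Active: <10.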 Values without a mark were called inactive. Active and inactive are the calls of the source.
How the values were obtained:
Assay in all cases: NCI-60 one-dose screen, 48 h (100 = growth as untreated, 0 = no growth, -100 = all killed)
Details in all cases: 10 µM unless noted
[1] = system: SR leukemia
[2] = system: RPMI-8226 leukemia
[3] = system: OVCAR-8 ovarian
[4] = system: OVCAR-5 ovarian
[5] = system: OVCAR-4 ovarian
[6] = system: IGROV1 ovarian
[7] = system: OVCAR-3 ovarian
[8] = system: HS 578T breast
[9] = system: NCI/ADR-RES ovarian

Structure (SMILES) | growth [1] | growth [2] | growth [3] | growth [4] | growth [5] | growth [6] | growth [7] | growth [8] | growth [9]
CCCC[N+](C)(N)CCCC | 92.1% | 94.3% | 99.2% | 103% | 108% | 119% | 113% | 115% | 119%
COC(=O)/C=C/c1cc(O)c2oc(-c3ccc(O)c(O)c3)c(C(=O)OC)c2c1 | 22% | -16.8% (active) | 18.5% | 43.6% | 42.8% | 32.4% | 11.7% | 18.3% | -3.33% (active)
CC1CCCCC[N+]12CCCC2 (stereo not drawn) | 91.7% | 100% | 101% | 106% | 113% | 102% | 116% | 112% | 111%
BrCCCOc1ccc(Oc2ccc(OCCCBr)cc2)cc1 | 93.8% | 98% | 94.6% | 122% | 99% | 97.7% | 123% | 92.8% | 110%
CNc1ccc(Nc2ccc(S(=O)(=O)O)cc2)c2c1C(=O)c1ccccc1C2=O | 99.7% | 107% | 101% | 98.7% | 109% | 105% | 121% | – | 108%
Nc1nc2c(c3cnccc13)C(c1cccc(Br)c1)Cc1cnccc1-2 (stereo not drawn) | 17.8% | -2.76% (active) | 28.8% | 43.9% | 37.5% | 27.9% | 1.08% (active) | 42.3% | -4.12% (active)
N=C(N)c1ccc(-c2ccc(-c3ccc(Cl)cc3)s2)s1 | -30.1% (active) | -38.2% (active) | -37% (active) | -79.4% (active) | -50.8% (active) | -49.5% (active) | -78.8% (active) | -21.7% (active) | -47% (active)
COc1ccc2oc(=O)cc(CN3C(=O)S/C(=C\c4ccc(Cl)cc4)C3=O)c2c1 | 71.8% | 73.1% | 100% | 97.3% | 91.7% | 102% | 89.1% | 108% | 94.6%
COc1cc(/C=C/C(=O)/C=C(/C=C/c2ccc(OC(C)=O)c(OC)c2)OB(F)F)ccc1OC(C)=O | -2.62% (active) | 14.3% | 20% | 104% | 69.6% | 65.5% | 18.9% | 76.2% | 43.6%
CN(C)CCOC(=O)C(C)(C)C | 99.5% | 106% | 99.7% | 103% | 111% | 106% | 111% | 105% | 110%
CC1=C[C@@H]2c3c(c(O)c(O)c4oc5cc(O)cc(O)c5c(=O)c34)[C@@H](c3cc(O)c(O)c4oc5cc(O)cc(O)c5c(=O)c34)[C@@H]2C(C)(C)C1 | 4.52% (active) | -4.75% (active) | 7.34% (active) | 19.6% | 22.3% | 12.9% | -10.4% (active) | 8.08% (active) | 68.8%
COc1cccc(NC(=O)NCCNc2nccc(-c3c(-c4ccc(F)cc4)nc4sccn34)n2)c1 | 88.3% | 82.2% | 65.5% | 87% | 96% | 60.5% | 90.4% | 110% | 91.2%
Nc1nc2cc(O)ccc2n2cc3c(F)cccc3c12 | 10.8% | 53.7% | 26.5% | 38.7% | -4.95% (active) | 18.4% | 30% | -21.4% (active) | 15.8%
CCCC(=O)Nc1ccccc1C(=O)O | 93.1% | 109% | 91.1% | 99.5% | 101% | 110% | 94.7% | 102% | 96.3%
CCCCCCCCCCCCCCCCC(=O)O.CCCCCCCCCCCCCCCCCC(=O)O.CCCCCCCCCCCCCCCCCC(=O)O.CCCCCCCCCCCCCCCCCC(=O)O.CCCCCCCCCCCCCCCCCC(=O)O.CO[CH-]OC12COC1CC(O)C1(C)C(O)C(OC(C)O)C3=C(C)C(OC(=O)C(O)C([NH-])c4ccccc4)CC(O)(C(OC(=O)c4ccccc4)C21)C3(C)C.[Cu+].[Zn].[Zn].[Zn].[Zn].[Zn] (stereo not drawn) | 37.4% | 22.4% | 45.4% | 24.9% | 40.1% | 33.4% | – | 10.5% | 42.4%
